# Source: PubChem BioAssay
# tim23-1 inh: tim23-1 yeast growth inhibition. inhibition, % at 20 µM. hit rate 1.3% among 330,000. S. cerevisiae tim23-1 growth, BacTiter-Glo luminescence, 24 h;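 active means growth inhibition of the mutant yeast at or above 50%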;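 further: temperature-sensitive mutant grown at 25 °C; plate controls were DMSO-treated mutant yeast for no effect and medium wells lacking yeast for full effect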
# NALP1 inh: inhibitors of NALP1 inflammasome in yeast. S. cerevisiae NALP1/ASC/caspase-1 growth, X-gal OD620, 72 h. inhibition, % at 10 µM. hit rate 0.61% among 280,000. AID 2071; in the data active means inhibition mostly above about 24%, no sharp cut-off; inactive means mostly below about 32%
# TIM10 inh: growth inhibitors of TIM10 yeast strain; hit rate 1.4% among 330,000; S. cerevisiae TIM10 strain growth, BacTiter-Glo luminescence, 24 h; inhibition, % at 10 µM;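 active means inhibition of 40% or more at the single tested concentration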;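 further: wild-type TIM10 isogenic control strain grown at permissive 25 °C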
# NALP3 yeast inh: NALP3 inhibition in yeast; Yeast reconstituted NLRP3/ASC/caspase-1, beta-gal luminescence, 24 h; inhibition, % at 10 µM; hit rate 0.39% among 330,000; AID 2825;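 active means inhibition of 50% or more; inactive means inhibition below 50%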;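 further: plate controls were induced DMSO wells for no effect and uninduced yeast grown without galactose for full effect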
# tim10-1 inh: growth inhibitors of tim10-1 mutant yeast; S. cerevisiae tim10-1 ts strain growth, BacTiter-Glo, 24 h; inhibition, % at 20 µM; hit rate 2.2% among 330,000;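 active means inhibition of at least 40%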;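 further: mutant grown at 25 °C; 0% = DMSO wells with yeast and 100% = wells holding no yeast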
# tim23-1 conf: tim23-1 yeast growth inhibition, confirmed | shares compounds with tim23-1 inh | S. cerevisiae tim23-1 growth, BacTiter-Glo luminescence, 24 h | inhibition, % at 20 µM | hit rate 83% among 4,400 | AID 463218;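 active means inhibition above about 39% in either of two replicate wells at 20 µM, limit read from the data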;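 further: temperature-sensitive tim23-1 mutant grown at 25 °C; 0% = DMSO wells with yeast and 100% = medium wells without yeast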
# The depositor's hits bear a star; . = no result given. Only some compounds are listed: those with a hit (about 4% of all), similar ones and a draw of the others.
SMILES,tim23-1 inh,NALP1 inh,TIM10 inh,NALP3 yeast inh,tim10-1 inh,tim23-1 conf
COc1ccc(-c2c(C)nn3c(N4CCCCCC4)cc(C)nc23)cc1OC,53.9*,25.3,34.1,12.0,33.1,56.8*
CC(C)N1C(=O)S/C(=C\c2ccc(-c3ccc(Cl)c(C(=O)O)c3)o2)C1=O,18.6,1.6,-6.6,20.3,21.4,.
CCOc1ccc(NC(=S)N2CCCC2)cc1,-3.4,9.1,1.1,13.9,-3.9,.
O=C(Nc1oc2ccc(Cl)cc2c(=O)c1-c1ccc(F)cc1)c1ccco1,52.7*,6.4,18.3,2.8,28.7,45.5*
C=C(C)COc1ccc(-c2[nH]ncc2Oc2ccc(OC)cc2)c(O)c1,43.5,.,28.5,13.4,-15.5,.
Cc1nn(-c2ccccc2)c(C)c1/C=N/NC(=O)c1cc(C23CC4CC(CC(C4)C2)C3)[nH]n1,52.6*,23.4,31.8,22.2,23.6,47.2*
Cc1ccc2[nH]c3c(c2c1)CN(C(=O)CN1CCN(C(=O)c2ccco2)CC1)CC3,12.6,1.6,-10.6,15.3,-28.7,.
Cc1csc2c(N3CCN(C(=S)Nc4ccc(C(F)(F)F)cc4)CC3)ncnc12,54.9*,.,26.2,22.4,24.9,46.5*
CCCC(=O)N1CCN(c2ccc(NC(=O)C(C)(C)C)cc2Cl)CC1,7.0,-5.7,-12.2,-9.8,22.9,.
CCOc1ccc(S(=O)(=O)N2CCCCC2)cc1NC(=O)CCNC(=O)c1ccco1,11.8,.,0.4,1.3,1.0,.
CCn1c(/C=C2\C(=O)N(C(C)C)c3ccccc32)nc2ccccc2c1=O,55.5*,2.6,39.0,13.4,30.6,41.5*
COc1ccc(-c2oc3ccccc3c2C#CC(C)(C)O)cc1,52.3*,.,33.8,17.1,18.9,37.5*
C#CCOCCOCCOCCNc1nc(N2CCN(C(=O)CCCCCCCCCCNC(=O)[C@H]([C@@H](C)CC)n3cc(CCCCN=C(N)N)nn3)CC2)nc(N2CCN(C(=O)CCCCCCCCCCNC(=O)[C@H](CCCCN)n3cc(C)nn3)CC2)n1,58.0*,.,12.1,17.3,35.7,41.4*
Cc1c(C=O)c2ccccn2c1C(=O)c1cccs1,7.7,22.6,-11.5,1.0,12.9,.
CCOC(=O)c1c(C=O)c(C)n(Cc2ccc(Cl)cc2)c1C,63.0*,-2.9,34.3,11.0,29.9,58.2*
CC1C(=O)NN=C1C(=O)N/N=C/c1cccs1 (centres undefined),1.6,-0.5,-14.8,3.0,-9.7,.
Cn1c(=O)c(C(=O)CCl)c(N)n(CC2CC2)c1=O,32.5,16.8,27.2,9.8,12.7,.
O=C(COC(=O)c1ccc(F)cc1Cl)NC1CCCCCCC1,50.8*,.,22.9,26.0,18.5,41.7*
Cc1ccc(NS(=O)(=O)c2ccc(Br)s2)nc1,3.6,0.0,12.3,7.3,7.3,.
CCOC(=O)c1cc(C)n(CCc2ccccc2)c1C,15.0,-6.7,6.4,15.8,13.3,.
Cc1ccccc1-c1nn2c(-c3ccccc3)nnc2s1,53.3*,22.2,17.7,9.6,38.5,51.2*
COc1ccc(CCNC(=O)CCC(=O)N2CCOc3ccc(Cl)cc32)cc1OC,3.3,15.2,-8.1,14.5,-3.6,.
COc1cc(/C=C(\C#N)c2ccccn2)cc(OC)c1O,15.6,.,23.2,36.3,5.9,.
CCOC(=O)C(=O)N1CCN(c2cc3c(cc2[N+](=O)[O-])n(C)c(=O)n3C)CC1,7.1,0.5,-7.4,-3.4,1.7,.
CN(C)S(=O)(=O)c1ccc(N2CCCC2)c(C(=O)NC(c2ccccc2)c2ccccc2)c1,-2.0,28.9,7.2,0.5,-2.2,.
SMILES,tim23-1 inh,NALP1 inh,TIM10 inh,NALP3 yeast inh,tim10-1 inh,tim23-1 conf
Cc1nc(N2CCN(C)CC2)c2c(C)c(C(=O)Nc3ccc(C)c(F)c3)sc2n1,19.6,17.9,2.9,20.9,8.3,.
O=S(=O)(c1cc(Cl)ccc1Cl)n1cccn1,6.1,-7.0,21.9,-36.6,19.8,.
CCCCNC(=O)C(C1CCCCC1)N(CCN(C)C)C(=O)CCCN1C(=O)NC(c2ccc(-c3ccccc3)cc2)C(C(=O)OCc2ccccc2)=C1C (centres undefined),50.8*,.,5.0,.,29.1,31.2
Cc1ccc2sc(N3CCN(C(=O)c4ccc([N+](=O)[O-])o4)CC3)nc2c1C,29.9,.,-28.1,31.9,19.3,.
COc1ccc2nc(Nc3ccccc3)sc2c1,55.8*,-12.7,25.7,16.1,33.4,32.5
Cc1ccc(C(=O)NC(=S)NCc2ccccc2)cc1,51.9*,8.6,-11.2,29.5,22.2,41.5*
CN(C)CCNC(=O)/C(=C/c1ccc(-c2cccc(Cl)c2)o1)NC(=O)c1ccccc1,12.1,29.6,12.7,-1.8,-1.6,.
O=C(Nc1ccn(Cc2ccc(Cl)cc2)n1)c1ccc2c(c1)OCO2,58.9*,8.3,34.5,31.4,8.1,62.7*
CN(C)S(=O)(=O)c1ccc(Cl)c(NC(=O)C2CCN(S(=O)(=O)c3cccs3)CC2)c1,2.4,.,-12.9,17.0,0.5,.
Cc1ccc(C(=O)CCC(=O)Nc2ncccc2C)cc1,9.7,.,8.9,13.9,-5.5,.
Cc1ccc(Sc2ccc(N)cc2C#N)cc1,58.1*,.,10.8,28.9,34.9,37.1
CC(CNS(=O)(=O)c1ccc(Cl)cc1)n1cncn1 (centres undefined),-5.4,13.3,4.8,18.6,-15.5,.
OC[C@@H]1CC[C@@H](Cc2ccc(-c3ccccc3)cc2)O1,52.6*,.,19.7,.,29.7,32.5
O=C(NCc1cccnc1)C(=O)NCC1OCCCN1S(=O)(=O)c1ccccc1 (centres undefined),14.3,40.2,-20.4,-4.0,3.6,.
CCN(CC)S(=O)(=O)c1cccc(NC(=O)CC2CCCC2)c1,17.9,11.1,21.8,7.2,28.1,.
CC(NC(=S)NC(=O)c1cccs1)c1ccccc1 (centres undefined),52.4*,.,28.9,15.8,23.7,45.0*
CN1C[C@@H]2C[C@@H](C3=Cc4cc(Cl)ccc4OC3)N3CCC[C@@]23C1=O,24.2,0.3,13.8,5.9,16.4,.
O=C(N1CCOCC1)N1CCN(S(=O)(=O)c2ccc(F)cc2)CC1,23.2,9.8,-5.0,3.4,18.0,.
COc1ccc2nc(NC(=O)c3ccco3)sc2c1,51.6*,7.4,28.3,33.8,28.8,36.7
Oc1ccc(Cl)cc1C1=NNC(c2cc(Br)cc3c2OCOC3)C1 (centres undefined),56.0*,13.7,25.8,0.8,39.8,56.0*
COc1cccc(-c2c(NC(=O)c3ccco3)oc3ccc(Cl)cc3c2=O)c1,17.5,2.1,3.8,9.7,21.7,.
COc1ccc2ccccc2c1/C=N\NC(=O)c1ccc(C)s1,51.0*,3.7,21.1,28.3,9.0,38.5
Cc1ccccc1OCC(O)CN1CCN(CCN2C(=O)c3cccc4cccc(c34)C2=O)CC1 (centres undefined),19.4,18.5,3.1,16.9,9.3,.
COc1ccc(C2/C=C\CN(C(=O)c3ccccc3)CC(=O)N2Cc2cccc(F)c2)cc1 (centres undefined),58.8*,.,16.1,.,30.1,42.2*
COC(=O)c1c(-c2ccc(S(C)(=O)=O)cc2)sc2ccc(OC)cc12,51.8*,.,12.3,20.2,19.0,42.8*
CCCc1ccc(S(=O)(=O)N/N=C(/C)c2ccc3c(c2)OCO3)cc1,52.8*,1.2,14.2,20.2,35.3,48.0*
COc1ccc(NC(=O)CCCc2nnc3n(C)c(=O)c4sccc4n23)cc1,6.3,-1.3,1.3,3.6,-3.0,.
COc1ccc(CCCC(=O)N/N=C/c2ccc(C)cc2)cc1,56.4*,2.7,0.4,33.8,31.2,51.3*
Cc1ccc(NC(=S)NC(=O)C2CCCC2)cc1C,54.5*,15.7,22.4,41.7,29.2,41.5*
Oc1c(Cl)cc(Cl)cc1/C=N/c1nccs1,69.2*,25.7,32.4,6.4,23.5,53.9*
